Most compounds without a hit are left out; they make up all but 6.2% or so of the library.
HCMV inh: qHTS Assay for inhibitors of the human cytomegalovirus (HCMV). HFF cells, HCMV-luciferase reporter, 72 h; active compounds read low. activity change, negative = inhibition, % at 57.5 µM. actives 4.5% (n = 410,000). AID 1259415, 2018; in the data active means activity change below about -60%; inconclusive means no clear call, values can overlap the other calls; inactive means above about -39%
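HFF cells seeded 16 h at 37C, treated with compounds, infected with luciferase-reporter HCMV at MOI 1 PFU/cell; luciferase read at 72 h post infection, normalized to buffer-only and Salinomycin controls.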
Lassa entry inh: qHTS for Inhibitors of binding or entry into cells for Lassa Virus | Lassa virus pseudotype entry inhibition, cell reporter | Potency, µM (highest dose often 37.9 µM), without a hit: top-dose activity change, negative = inhibition, actives largely listed as inhibitors | actives 1.2% (n = 300,000); calls by dose curve; tested in HEK293 cells; further: potency means the concentration at half of the fitted maximal effect; nearly all actives have a fitted effect of over 50% in size
FMDV inh: High Throughput Screening for Foot and Mouth Disease Virus Antivirals | FMDV antiviral cell-based qHTS | Potency, µM (top dose mostly 57.9 µM), without a hit: top-dose activity change, negative = inhibition, usual class: inhibitors | actives 1.2% (n = 410,000) | AID 1159524, 2015; calls by dose curve; tested in HEK293T cells; further: read-out not given here; potency means the concentration at half of the fitted maximal effect; nearly all actives have a fitted effect of over 45% in size
MARV entry inh: qHTS for inhibitors of binding or entry into cells for Marburg Virus; Marburg virus pseudotyped entry inhibition, cell reporter; Potency, µM (top dose mostly 37.8 µM), inactives show at the highest dose activity change, negative = inhibition, usual class: inhibitors; actives 1.8% (n = 300,000); calls by dose curve; tested in HEK293 cells; further: potency means the concentration at half of the fitted maximal effect
Active calls of the source: *; ? = inconclusive; . = no result given; + = active, no number; ! = not confirmed by another sample; [ ] = another dose, or the depositor's remark. On the % scale 0 is the no-effect control and ±100 the full control effect.

SMILES	HCMV inh	Lassa entry inh	FMDV inh	MARV entry inh
O=C(CSc1nc2ccccc2c(=O)n1CC1CCCO1)NCc1ccccc1 (centres undefined)	12	0%	-8%	-10%
CCc1ccc(C(=O)CN(C#N)c2nc(C)cc(C)n2)cc1	?	?	-11%	11µM*
CN1CCC(N(C)C(=O)c2ccc(Cl)c(S(=O)(=O)N3CCc4ccccc43)c2)CC1	1	.	-8%	.
O=C(c1cccs1)N(Cc1nc2sc3c(c2c(=O)[nH]1)CCCC3)C1CCCC1	-71*	3.5µM*	5%	?
COc1ccc(CC(=O)Nc2cccc(-c3nnc(-c4ccccc4)o3)c2)cc1OC	?	7.3µM*	.	4.6µM*
CCCNS(=O)(=O)c1cccc(C(=O)NC2CCCc3ccccc32)c1 (centres undefined)	15	18µM*	5%	1%
Cc1cccc(C)c1NC(=O)CCCSc1nnc(-c2ccc(F)cc2)n1-c1ccccc1	-69*	?	?	?
Cc1ccc2c(c1)COc1c3ccc(C(=O)O)cc3nn1-2	0	.	10µM*	.
CC(C)C(=O)Nc1ccc(N2CCN(C(=O)c3cccs3)CC2)cc1	97	4%	-14%	14%
CCOc1ccc(NC(=O)CN(c2ccc(CC)cc2)S(=O)(=O)c2c(C)noc2C)cc1	-7	-10%[46.1 µM]	-26%	.
CC(C)(C)c1cc(CCC(=O)NNC(=O)c2ccco2)cc(C(C)(C)C)c1O	-27	1%	-19%	8.9µM*
COc1ccc([N+](=O)[O-])cc1N(CC(O)CN(CC(C)C)CC(C)C)S(=O)(=O)c1ccccc1 (centres undefined)	76	5%	3%	12µM*
CCOc1ccc(S(=O)(=O)N(C)C)cc1-c1nc2c(C(C)(C)C)nn(C)c2c(=O)[nH]1	-17	-20%	.	2%
Cc1ccc(/C=N/NC(=O)c2c(C)nc3ccc(Br)cn23)cc1	-30	.	16%	.
O=C(O)c1cc(N=Nc2c(O)ccc3ccccc23)cc(C(=O)O)c1	150	?	-27%	-8%
Fc1ccc(CNC2CCN(Cc3ccccc3)CC2)cc1	46	.	-5%	.
O=C(C[N+]12CCC(CC1)C(O)C2)c1ccc(Br)cc1 (centres undefined)	.	.	-20%	.
COc1cc(C(=O)Nc2c(C)cc(C)cc2C)c(-n2cnnn2)cc1OC	14	-23%	-4%	-4%
CCOc1cc(/C=C/c2ccc3cccc([N+](=O)[O-])c3n2)ccc1O	-99*	?	?	?
CCCCCCn1c(N2CCCC2)nc2c1c(=O)n(C)c(=O)n2C	-22	-19%	28µM*	?
CN(N=Cc1ccc([N+](=O)[O-])cc1)c1ccccn1	-70*	.	34%	.
CCCCN(CC)C(=O)Cc1c(C(=O)O)[nH]c2ccc(Cl)cc12	-5	2%	0%	16%
COc1cccc(NC(=O)c2ccc(OC(F)(F)F)cc2)c1	84	.	31%	.
CCOC(=O)c1ccc(NC(=O)CCc2nc(-c3ccccc3)no2)cc1	-3	?	20µM*	?
CN(C(=O)c1sc2nc(N3CCOCC3)c3c(c2c1N)CCCC3)c1ccccc1	?	3.5µM*	?	?
SMILES	HCMV inh	Lassa entry inh	FMDV inh	MARV entry inh
CN1CC[C@@H]2C(=O)N3CCc4ccc(Br)cc4[C@@H]3C[C@@H]21	2	.	0%	.
CCC(=NNc1ccc([N+](=O)[O-])cc1[N+](=O)[O-])c1ccccc1	46	.	-23%	.
CCc1sc(C(=O)Nc2ccccc2N2CCOCC2)cc1C	-75*	-14%[46.1 µM]	-11%	-26%[46.1 µM]
COc1ccc(Br)cc1CNC(=O)C1COc2ccccc2C1 (centres undefined)	-6	?	0%	.
O=C(C=P(c1ccccc1)(c1ccccc1)c1ccccc1)c1ccccc1-c1ccccc1C(=O)C=P(c1ccccc1)(c1ccccc1)c1ccccc1	-98*	2.2µM*	20µM*	?
N=C1CCC(=N)c2c1c(O)c1ccccc1c2O	.	7%[46.1 µM]	-16%	?
CCSc1ccc2nnc(-c3cccc(F)c3)n2n1	-64*	-1%	-18%	-15%
COc1cc2cc(CCOC(=O)c3ccc(F)cc3)oc(=O)c2cc1OC	8	.	-12%	.
O=c1c2ccccc2cnn1CCOc1ccccc1	-87*	0.28µM*	10µM*	2.1µM*
O=C(O)C1CCN(c2ncccn2)CC1	19	15%	-1%	12%
CC1CCCN(S(=O)(=O)c2ccc(NC(=O)C3CC(=O)N(C(C)(C)C)C3)cc2)C1 (centres undefined)	-23	1%[46.1 µM]	-12%	1%
C=CCNC(=O)CN(c1ccc(F)c(Cl)c1)S(C)(=O)=O	25	11%	.	13%
COc1cc(/C=N/Nc2nncc3ccccc23)cc(OC)c1OC	16	.	24%	.
Cc1cccc(NC(=O)c2cc(S(=O)(=O)c3ccccc3)ccc2Cl)c1	-107*	?	-40%	?
Cn1c(=O)n(C)c2cc(N3CCOCC3)c(NS(=O)(=O)c3ccc(C(C)(C)C)cc3)cc21	-19	-7%[46.1 µM]	-12%	?
CC(C)OC(=O)c1cc(NC(=O)c2nn(C)cc2Br)cc(C(=O)OC(C)C)c1	12	5.2µM*	0%	?
Cc1nc(Nc2ccc(C(=O)O)cc2)sc1-c1ccccc1	14	?	7.1µM*	?
COc1cc2c(cc1OC)C(C)N(C(=O)C1COc3ccccc3O1)CC2 (centres undefined)	-65*	?	25µM*	?
CCOc1ccc(NC(=O)CN(C)C(=O)c2cn(-c3ccc(C)cc3)nc2-c2cccc(OC)c2)cc1OCC	0	-29%	-5%	11µM*
Cc1ccc(Nc2sc(C(=O)c3ccccc3)c(N)c2C(=O)Nc2ccc(Cl)cc2)cc1	-103*	-6%[46.1 µM]	-53%	.
O=S(=O)(c1ccc(O)cc1)c1ccc(O)cc1	-14	.	1%	.
Cc1c(CC(=O)NCCC(=O)O)c(=O)oc2cc3oc4c(c3cc12)CCCC4	-40	.	3%	.
CN(C)CCN(C)Cc1c2ccccc2c(CN(C)CCN(C)C)c2ccccc12	?	?	-5%	?
Cc1ccc2cc(CN(Cc3ccc(F)cc3)Cc3nnnn3C3CCCC3)c(=O)[nH]c2c1	25	-21%	.	15µM*!
CCn1c(=O)cc(OCC(=O)N2CCN(c3ccc(C(C)=O)cc3)CC2)c2ccccc21	22	15%[46.1 µM]	-12%	5%[46.1 µM]
SMILES	HCMV inh	Lassa entry inh	FMDV inh	MARV entry inh
CC(=O)N1c2ccc(S(=O)(=O)N3CCC(C(=O)N4CCN(c5cccc(C(F)(F)F)c5)CC4)CC3)cc2CC1C (centres undefined)	-66*	.	?	.
Cc1c(C(=O)OCCOc2ccccc2)[nH]c2c1C(=O)CC(c1ccccc1Cl)C2 (centres undefined)	-86*	-12%[46.1 µM]	?	?
O=C(Nc1cccc2ncccc12)c1cccc(F)c1	-12	20%	-23%	10%
NNC(=O)c1ccc(OCC2CC(c3ccc(Cl)cc3)=NO2)cc1 (centres undefined)	-95*	?	26%	?
COC(=O)C1=C(C)N(Cc2ccc(C(F)(F)F)cc2)C(=NCC2CC2)NC1c1cccc(Cl)c1 (centres undefined)	-102*	.	.	.
COc1ccc(-c2cnnc(N/N=C/c3ccc(O)cc3)n2)cc1	-71*	2µM*	0%	?
